Reference: PubChem BioAssay AID720647 (Broad Institute, 2013)
Screen size: about 380,000 compounds; about 1,300 (0.34%) were called active. Shown is part of a subset that was picked to be rich in actives. A number with no mark means an inactive call.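 How the source made its calls: active means drop in luminescence signal, shown as inhibition above about 50% in the replicate tests (limit read from the data, passing the limit was not always enough); inconclusive means probably only some replicates passing the limit; inactive means the rest.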

The compounds below were run on Drosophila bursicon receptor LGR2 (rickets) (assay: LGR2 cAMP reporter signal reduction – cell-based, HEK293, CRE-luciferase reporter, bursicon stimulation, primary screen (AID 720647;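 further: agonist challenge used bursicon conditioned medium at about half maximal strength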)). Settings: bursicon-stimulated, 4 h, at 9.99 µM, active compounds read high.
In the case of `C(=N\Nc1ccc2ccccc2n1)/c1ccc2c(c1)OCO2`, the inhibition is reported as 80.4% (active). With `C[C@@H]1CCCCO[C@H](CN(C)S(=O)(=O)c2cn(C)cn2)[C@H](C)CN([C@H](C)CO)C(=O)c2cc(N(C)C)ccc2O1` the inhibition was 10.5%. Compound `C[C@H]1CN([C@@H](C)CO)C(=O)c2ccccc2-c2ccccc2CO[C@H]1CN(C)S(=O)(=O)c1cccc(C#N)c1` has an inhibition of -1.55%. `COc1cc(SC)ccc1C(=O)Nc1nc(C)cs1` was tested, and the inhibition was 102% (active). Compound `CNC[C@@H]1Oc2ccc(NC(=O)Nc3ccc4c(c3)OCO4)cc2C(=O)N([C@H](C)CO)C[C@@H]1C` has an inhibition of -5.83%. With `Cc1csc(OCC(=O)Nc2ccc(C)c(C)c2)n1` the inhibition was 0.863%. In the case of `CN(C)C(=O)c1cccc(-c2cnc3sc(NCc4ccc5c(c4)OCO5)nn23)c1`, the inhibition is reported as 51.6% (active). With `C[C@@H]1CN([C@H](C)CO)C(=O)c2cc(-c3ccccc3)cnc2O[C@H]1CN(C)C(=O)NC1CCCC1` the inhibition was 9.83%. `CSc1ncnc2c1ncn2CCCNCc1ccco1` showed an inhibition of -1.41%. For `Cc1ccc(C(=O)N/C(=C/c2ccc(-c3cccc([N+](=O)[O-])c3)o2)C(=O)NCCCN(C)C)cc1`, the inhibition was 77.8% (active). `C[C@H]1CN([C@@H](C)CO)S(=O)(=O)c2ccc(C#Cc3cccc(F)c3)cc2O[C@@H]1CN(C)S(=O)(=O)c1cn(C)cn1` was tested, and the inhibition was 16.7%. Work on `C[C@H](CO)N1C[C@H](C)[C@H](CN(C)CC2CC2)OCCCC[C@H](C)Oc2ccc(NC(=O)c3ccncc3)cc2C1=O` yielded an inhibition of -8.96%. Work on `Cc1noc(C)c1NC(=O)Nc1ccc2c(c1)C(=O)N([C@@H](C)CO)C[C@@H](C)[C@H](CN(C)C(=O)NC(C)C)O2` yielded an inhibition of 9.15%. `COc1ccc2c3c(n(C)c2c1)[C@@H](CO)N(CC1CC1)CC31CN(C(=O)Nc2c(C)noc2C)C1` was tested, and the inhibition was -9.38%. Compound `CCC(=O)N1CC(=O)N2[C@@H](CO)[C@H](c3ccc(C#CC4CCCC4)cc3)[C@@H]2C1` has an inhibition of -13.8%. Work on `O=C(C[C@H]1CC[C@H]2[C@@H](COC[C@@H](O)CN2Cc2ccccc2)O1)N[C@@H]1CCN(Cc2ccccc2)C1` yielded an inhibition of 1.95%. `Cc1cc(C(=O)COC(=O)C2CC2)c(C)n1-c1ccc(F)cc1` was tested, and the inhibition was 81.6% (active). With `COc1ccc(NC(=O)Nc2ccc3c(c2)[C@@H]2C[C@@H](CC(=O)NCc4ccncc4)O[C@@H](CO)[C@@H]2O3)cc1` the inhibition was 6.93%. `COc1cccc(-c2ccc3c(c2)O[C@H](CN(C)C(=O)C2CCOCC2)[C@H](C)CN([C@H](C)CO)S3(=O)=O)c1` gave an inhibition of -17.4%. `O=C(Nc1ccccc1)N1CCCCN2[C@H](CO)[C@@H](c3ccc(-c4ccccc4F)cc3)[C@H]2C1` gave an inhibition of 17.4%. In the case of `CCOC(=O)C1=C(c2ccccc2)NC(=O)NC1c1cc(OC)c(OC)cc1OC` (configuration not stated), the inhibition is reported as 8.83%. Compound `O=C(O)CC(CC(=O)N1CCOCC1)c1ccccc1` (configuration not stated) has an inhibition of 7.83%. In the case of `CCOc1ccc(N/C=C/C(=O)c2ccccc2)cc1`, the inhibition is reported as 70.1% (active). With `COc1cccc(CNC(=O)C[C@@H]2CC[C@@H]3[C@H](COc4ccc(NC(C)=O)cc4C(=O)N3C)O2)c1` the inhibition was 18.5%. For `CCC(=O)N(C)C[C@@H]1Oc2cc(-c3ccc(C#N)cc3)ccc2S(=O)(=O)N([C@@H](C)CO)C[C@@H]1C`, the inhibition was -4.05%. With `Cc1ccc(S(=O)(=O)Nc2ccc3c(c2)C(=O)N([C@H](C)CO)C[C@H](C)[C@H](CN(C)S(=O)(=O)c2ccc(F)cc2)O3)cc1` the inhibition was 2.4%. Work on `N#C[C@@H]1[C@@H](c2ccc(C3=CCCCC3)cc2)[C@@H](CO)N1C(=O)c1cccc(F)c1` yielded an inhibition of 7.91%. With `COCC#Cc1ccc([C@@H]2[C@H](CO)N3C(=O)CN(C(=O)C4CCC4)C[C@@H]23)cc1` the inhibition was 3.87%. For `C[C@H](CO)N1C[C@H](C)[C@@H](CN(C)S(=O)(=O)c2ccc(F)cc2)OCCCC[C@H](C)Oc2ccc(NC(=O)CCCN(C)C)cc2C1=O`, the inhibition was -10.7%. For `O=C(CCc1ccccc1F)N1CCN(c2ccccc2)CC1`, the inhibition was -17%. For `CO[C@@H]1CN(C)C(=O)c2ccc(NC(C)=O)cc2OC[C@@H](C)N(CC2CC2)C[C@H]1C`, the inhibition was -1.72%. With `O=C(Nc1nc2ccccc2s1)c1ccc2c(c1)OCO2` the inhibition was 79.6% (active). Work on `C[C@H](CO)N1C[C@H](C)[C@H](CN(C)Cc2ccccc2)OCCCC[C@H](C)Oc2ccc(NC(=O)Cc3ccccc3)cc2C1=O` yielded an inhibition of 24%. With `COC(=O)N(C)C[C@H]1OCc2ccccc2-c2ccccc2C(=O)N([C@@H](C)CO)C[C@H]1C` the inhibition was 2.52%. For `COCC(=O)N1CCCCN2[C@H](CO)[C@H](c3ccc(C#Cc4ccc(OC)cc4)cc3)[C@H]2C1`, the inhibition was -13.1%. In the case of `CCOC(=O)C1=C(c2ccc(OC)cc2)C(=O)c2ccccc2C1=O`, the inhibition is reported as 99.6% (active). For `O=C(Cn1cc(/C=N/NC(=O)c2cccc(C(F)(F)F)c2)c2ccccc21)Nc1ccc(F)cc1`, the inhibition was 13.4%. With `Clc1ccc(-c2cc(-c3ccccn3)on2)c(Cl)c1` the inhibition was 80% (active). `O=C(CCCc1ccccc1)NCc1ccccc1` showed an inhibition of -36.7%. `Cc1ccc(-c2cn3cc(C)ccc3n2)cc1` was tested, and the inhibition was 102% (active). In the case of `Cc1cnc(NC(=O)c2ccccn2)s1`, the inhibition is reported as 59.5% (active). For `O=S1(=O)CCC(NC(=S)SCc2ccccc2Br)C1` (configuration not stated), the inhibition was 69.2% (active). For `O=C(C1CCCCC1)N1[C@H](CO)[C@@H](c2ccccc2)C12CN(Cc1cccc(Cl)c1)C2`, the inhibition was 1.64%. `Cc1ccc(N2CCN(c3ccc([N+](=O)[O-])cn3)CC2)c(C)c1` gave an inhibition of 4.63%. For `C[C@@H]1CN([C@@H](C)CO)S(=O)(=O)c2ccc(Br)cc2O[C@@H]1CN(C)C(=O)C1CCCCC1`, the inhibition was -1.83%. `CO[C@H]1CN(C)C(=O)c2cc(NC(=O)Nc3ccc4c(c3)OCO4)ccc2OC[C@@H](C)NC[C@@H]1C` gave an inhibition of -36.2%. `N[C@@H](Cc1ccccc1)C(=O)N1CCOCC1` gave an inhibition of -3.78%. `Cc1noc(C)c1NC(=O)Nc1ccc2c(c1)CC(=O)N([C@H](C)CO)C[C@@H](C)[C@@H](CN(C)S(=O)(=O)c1ccc(Cl)cc1)O2` gave an inhibition of 4.84%. With `CCC(=O)N1CCC2(CC1)CN(S(C)(=O)=O)[C@@H](CO)c1c2c2ccc(OC)cc2n1C` the inhibition was -17.4%. For `CC(C)NC(=O)N(C)C[C@@H]1OCCCC[C@@H](C)Oc2ccc(NC(=O)CCCN(C)C)cc2C(=O)N([C@@H](C)CO)C[C@@H]1C`, the inhibition was 0.91%. For `C[C@H]1CN([C@@H](C)CO)C(=O)c2cccc(NC(=O)CCCCCC(=O)Nc3ccccc3N)c2O[C@H]1CN(C)C(=O)Nc1ccccc1`, the inhibition was 0.187%. `COc1ccc2c3c(n(C)c2c1)[C@@H](CO)N(C(=O)c1ccccn1)CC31CN(C)C1` showed an inhibition of 2.95%.
